# PubChem BioAssay
# The source made the active and inactive calls.
# Key:
# [1] = system: Plasmodium falciparum Sir2 (PF13_0152, Sir2A); test: Plasmodium falciparum Sir2A binding compounds – biochemical, small-molecule microarray, 635 nm fluorescence, primary screen (AID 1098); settings: fluorescence 635 nm, higher = more signal;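 also: score merges spot fluorescence intensity with its signal-to-noise ratio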
# [2] = probe aDKK1 binding to arrayed compounds – biochemical, biotinylated probe, 635/667 nm fluorescence, primary screen (AID 1099); settings: small-molecule microarray, higher = more signal;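 also: score merges 667nm spot fluorescence with signal to noise across triplicate slides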
# [3] = probe aCHRDL2 binding to arrayed compounds – biochemical, biotinylated probe, 635/667 nm fluorescence, primary screen (AID 1100); settings: small-molecule microarray, higher = more signal
# [4] = change in splice reporter luminescence, either direction, cell-based, HEK293, spliceosome inhibition project, primary screen (AID 1101); settings: HEK293 splicing luciferase reporter, 24 h, higher = more signal, called active from +8 up or from −8 down;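 also: HEK293 cells carrying a splicing-competent luciferase reporter gene; test concentration not given here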
# [5] = molecular target: Fibroblast growth factor 10 (Homo sapiens) (UniProt O15520); test: compounds binding fibroblast growth factor 10 – biochemical, small-molecule microarray, 635 nm fluorescence, primary screen (AID 1102); settings: FGF10 binding, fluorescence 635 nm, higher = more signal
# Fibroblast growth factor 10 (Homo sapiens), sequence (O15520 whole entry, looked up): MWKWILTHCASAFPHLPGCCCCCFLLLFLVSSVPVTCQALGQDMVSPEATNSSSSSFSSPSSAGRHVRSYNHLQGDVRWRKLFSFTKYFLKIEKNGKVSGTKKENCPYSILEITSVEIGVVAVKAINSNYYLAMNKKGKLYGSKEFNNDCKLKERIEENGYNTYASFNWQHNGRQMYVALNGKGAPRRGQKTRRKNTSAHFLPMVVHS
# [6] = system: glycogen synthase kinase-3 (GSK3A per assay name; protocol says GSK3B); test: compounds binding glycogen synthase kinase-3 – biochemical, small-molecule microarray, 635 nm fluorescence, GSK3A, primary screen (AID 1103); settings: fluorescence 635 nm, higher = more signal; also: the record names both GSK3A and GSK3B
# [7] = molecular target: Epidermal growth factor receptor (Homo sapiens) (UniProt P00533); test: compounds binding epidermal growth factor receptor – biochemical, small-molecule microarray, 635 nm fluorescence, primary screen (AID 1104); settings: EGFR binding, higher = more signal;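 also: score merges 667 nm emission intensity with spot signal to noise over triplicate slides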
# Epidermal growth factor receptor (Homo sapiens), sequence (P00533 whole entry, looked up): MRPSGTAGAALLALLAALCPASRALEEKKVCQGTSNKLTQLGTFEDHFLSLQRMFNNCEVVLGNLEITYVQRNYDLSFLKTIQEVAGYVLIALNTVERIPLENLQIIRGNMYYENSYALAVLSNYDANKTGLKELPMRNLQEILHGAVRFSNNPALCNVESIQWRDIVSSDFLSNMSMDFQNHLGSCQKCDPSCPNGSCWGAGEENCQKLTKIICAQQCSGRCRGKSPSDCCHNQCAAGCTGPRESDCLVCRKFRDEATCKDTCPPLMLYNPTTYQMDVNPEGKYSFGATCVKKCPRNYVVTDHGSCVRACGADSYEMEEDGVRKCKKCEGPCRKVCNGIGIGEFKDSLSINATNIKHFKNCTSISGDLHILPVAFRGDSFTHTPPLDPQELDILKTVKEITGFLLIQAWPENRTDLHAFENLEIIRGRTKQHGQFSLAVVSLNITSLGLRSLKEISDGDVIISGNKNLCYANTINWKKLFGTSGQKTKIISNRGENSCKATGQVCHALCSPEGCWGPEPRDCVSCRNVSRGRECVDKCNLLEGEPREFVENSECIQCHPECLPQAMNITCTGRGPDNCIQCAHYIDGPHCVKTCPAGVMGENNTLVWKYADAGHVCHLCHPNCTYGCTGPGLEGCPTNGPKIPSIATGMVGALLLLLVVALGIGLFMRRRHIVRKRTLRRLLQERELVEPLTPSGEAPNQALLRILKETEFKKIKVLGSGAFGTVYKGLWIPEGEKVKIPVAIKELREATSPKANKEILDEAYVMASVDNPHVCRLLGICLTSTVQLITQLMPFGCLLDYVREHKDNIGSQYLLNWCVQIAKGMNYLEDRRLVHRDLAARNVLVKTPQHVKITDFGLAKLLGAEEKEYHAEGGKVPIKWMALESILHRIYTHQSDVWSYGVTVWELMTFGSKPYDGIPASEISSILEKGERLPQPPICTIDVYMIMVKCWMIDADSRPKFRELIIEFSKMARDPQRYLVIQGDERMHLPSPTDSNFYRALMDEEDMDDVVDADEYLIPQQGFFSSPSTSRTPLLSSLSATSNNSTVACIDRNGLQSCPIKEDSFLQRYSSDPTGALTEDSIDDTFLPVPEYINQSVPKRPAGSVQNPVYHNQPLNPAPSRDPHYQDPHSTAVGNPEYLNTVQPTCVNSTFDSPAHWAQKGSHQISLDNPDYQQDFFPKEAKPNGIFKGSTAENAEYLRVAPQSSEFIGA
# [8] = molecular target: Follistatin-related protein 3 (Homo sapiens) (UniProt O95633); test: compounds binding follistatin-related protein 3 – biochemical, small-molecule microarray, 635 nm fluorescence, primary screen (AID 1105); settings: FSTL3 binding, higher = more signal;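 also: score merges emission near 667 nm and signal to noise per printed spot across three slides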
# Follistatin-related protein 3 (Homo sapiens), sequence (O95633 whole entry, looked up): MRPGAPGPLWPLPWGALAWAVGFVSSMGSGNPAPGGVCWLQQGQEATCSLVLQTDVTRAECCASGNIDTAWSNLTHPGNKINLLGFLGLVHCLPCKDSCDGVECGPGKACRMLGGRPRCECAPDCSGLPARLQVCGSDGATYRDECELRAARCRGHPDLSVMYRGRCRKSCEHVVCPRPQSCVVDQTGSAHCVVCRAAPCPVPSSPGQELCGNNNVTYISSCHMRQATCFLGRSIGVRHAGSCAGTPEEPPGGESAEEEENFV
# [9] = molecular target: Dickkopf-related protein 1 (Homo sapiens) (UniProt O94907); test: small molecules binding DKK1 protein – biochemical, small-molecule microarray, 635 nm fluorescence scan, primary screen (AID 1106); settings: higher = more signal;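 also: score merges emission near 667 nm with signal to noise over three replicate slides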
# Dickkopf-related protein 1 (Homo sapiens), sequence (O94907 whole entry, looked up): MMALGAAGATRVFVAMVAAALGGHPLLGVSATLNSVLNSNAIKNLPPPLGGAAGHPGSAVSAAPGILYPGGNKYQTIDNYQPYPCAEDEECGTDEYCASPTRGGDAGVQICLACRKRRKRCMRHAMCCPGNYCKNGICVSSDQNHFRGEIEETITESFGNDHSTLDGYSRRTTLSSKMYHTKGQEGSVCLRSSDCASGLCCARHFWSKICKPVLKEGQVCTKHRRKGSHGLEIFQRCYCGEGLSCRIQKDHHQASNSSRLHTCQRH
# [10] = system: Inhibin beta A chain (activin A); test: small molecules binding activin A – biochemical, small-molecule microarray, 635 nm fluorescence scan, primary screen (AID 1107); settings: INHBA, higher = more signal;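 also: mouse activin A protein probed at 4.33 µg/mL on printed slides; score merges bound-protein fluorescence near 667 nm with spot signal-to-noise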
# [11] = system: Human papillomavirus type 1a protein E7 (residues 44-93); test: small molecules binding HPV E7 44-93 – biochemical, small-molecule microarray, residues 44-93, 635 nm fluorescence, primary screen (AID 1108); settings: fluorescence 635 nm, higher = more signal;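 also: E7 fragment applied at 1 µg/mL in TBST for 1 h at 4 C; score combines spot fluorescence with its signal to noise ratio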
# [12] = hepatitis C replication reporter changes, two-sided – Huh7 cells, luciferase reporter, HCV replication inhibitor project, primary screen (AID 1109); settings: Huh7 HCV replicon luciferase reporter, 48 h; higher = more signal;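 also: huh7 hepatoma cells harbouring a luciferase neomycin HCV replicon reporter; luciferase luminescence as measure of HCV replicon replication; test concentration not given here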
# [13] = molecular target: Left-right determination factor 2 (Homo sapiens) (UniProt O00292); test: small molecules binding LEFTY2 protein – biochemical, small-molecule microarray, 635 nm fluorescence scan, primary screen (AID 1110); settings: higher = more signal
# Left-right determination factor 2 (Homo sapiens), sequence (O00292 whole entry, looked up): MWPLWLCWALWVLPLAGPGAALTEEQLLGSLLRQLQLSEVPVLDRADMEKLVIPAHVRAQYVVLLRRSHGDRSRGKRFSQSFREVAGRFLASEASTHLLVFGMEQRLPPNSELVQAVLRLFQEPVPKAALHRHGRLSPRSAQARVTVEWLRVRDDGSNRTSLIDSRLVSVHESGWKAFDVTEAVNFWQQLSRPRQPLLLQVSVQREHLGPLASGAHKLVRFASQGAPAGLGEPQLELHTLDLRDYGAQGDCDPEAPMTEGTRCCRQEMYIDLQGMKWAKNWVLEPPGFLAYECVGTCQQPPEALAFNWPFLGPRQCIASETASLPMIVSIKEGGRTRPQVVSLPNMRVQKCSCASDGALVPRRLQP
# [14] = molecular target: Calmodulin-1 (Homo sapiens) (UniProt P0DP23); test: small molecules binding calmodulin-1 with EGTA – biochemical, small-molecule microarray, Cy5-labelled CALM1, profiling panel (AID 1111); settings: Cy5-CALM1 binding fluorescence, higher = more signal;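 also: labelled calmodulin applied in Tris saline Tween buffer holding calcium plus EGTA and DTT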
# [15] = molecular target: Calmodulin-1 (Homo sapiens) (UniProt P0DP23); test: small molecules binding Ca-loaded calmodulin-1 – biochemical, small-molecule microarray, Cy5-labelled CALM1, plus calcium, artefact control for SMM control-protein annotation, profiling panel (AID 1112); settings: Cy5-CALM1 binding fluorescence, higher = more signal;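 also: score merges spot fluorescence with signal to noise from triplicate slides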
# [16] = probe aWnt5a binding to arrayed compounds – biochemical, biotinylated probe, 635/667 nm fluorescence, primary screen (AID 1113); settings: small-molecule microarray, higher = more signal;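 also: score merges 667 nm fluorescence intensity with signal-to-noise per printed feature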
# [17] = probe aShh binding to arrayed compounds – biochemical, biotinylated probe, 635/667 nm fluorescence, primary screen (AID 1114); settings: small-molecule microarray, higher = more signal;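 also: probe is biotin-labelled aShh protein from a stem cell growth factor screen; measures binding of labelled protein to compounds printed on the slide; score merges feature fluorescence at 667 nm with signal-to-noise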
# [18] = probe aNog binding to arrayed compounds – biochemical, biotinylated probe, 635/667 nm fluorescence, primary screen (AID 1115); settings: small-molecule microarray, higher = more signal;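 also: probe is biotinylated aNog protein used at 0.15 µg/mL for 1 h at 4 C; z-score combines 667 nm fluorescence of each spot with its signal to noise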
# [19] = molecular target: Torsin-1A-interacting protein 1 (Homo sapiens) (UniProt Q5JTV8); test: compound microarray binding of lysate hLAP1 – cell lysate, small-molecule microarray, COS7 lysate, 635/667 nm fluorescence, primary screen (AID 1116); settings: 635 nm fluorescence, higher = more signal
# Torsin-1A-interacting protein 1 (Homo sapiens), sequence (Q5JTV8 whole entry, looked up): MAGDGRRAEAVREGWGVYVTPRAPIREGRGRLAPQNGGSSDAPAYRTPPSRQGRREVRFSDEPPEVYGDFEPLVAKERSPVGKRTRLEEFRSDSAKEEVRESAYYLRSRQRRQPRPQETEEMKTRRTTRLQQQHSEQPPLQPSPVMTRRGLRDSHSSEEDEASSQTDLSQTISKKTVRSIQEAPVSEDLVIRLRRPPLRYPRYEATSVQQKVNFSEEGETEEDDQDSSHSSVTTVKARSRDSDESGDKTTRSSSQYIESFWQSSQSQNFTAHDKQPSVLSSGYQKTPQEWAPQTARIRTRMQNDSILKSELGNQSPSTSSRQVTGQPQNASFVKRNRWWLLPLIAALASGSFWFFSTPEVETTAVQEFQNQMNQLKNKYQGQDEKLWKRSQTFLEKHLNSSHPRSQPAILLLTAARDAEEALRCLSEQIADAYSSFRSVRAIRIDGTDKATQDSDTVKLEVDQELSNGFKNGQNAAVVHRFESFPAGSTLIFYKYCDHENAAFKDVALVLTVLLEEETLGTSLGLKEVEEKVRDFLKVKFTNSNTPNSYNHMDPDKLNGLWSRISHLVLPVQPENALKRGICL
# [20] = molecular target: Alpha-bungarotoxin (Bungarus multicinctus) (UniProt P60615); test: compounds binding labelled alpha-BTX control protein – biochemical, small-molecule microarray, Alexa647 label, 635/667 nm fluorescence, artefact control for SMM control protein annotation, profiling panel (AID 1117); settings: alpha-BTX-A647 binding fluorescence, higher = more signal
# Alpha-bungarotoxin (Bungarus multicinctus), sequence (P60615 whole entry, looked up): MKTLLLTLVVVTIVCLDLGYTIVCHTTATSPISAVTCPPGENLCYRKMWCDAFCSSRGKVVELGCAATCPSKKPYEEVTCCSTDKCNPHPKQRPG
SMILES,composite z-score [1],composite z-score [2],composite z-score [3],z-score [4],composite z-score [5],composite z-score [6],composite z-score [7],composite z-score [8],composite z-score [9],composite z-score [10],composite z-score [11],z-score [12],composite z-score [13],composite z-score [14],composite z-score [15],composite z-score [16],composite z-score [17],composite z-score [18],composite z-score [19],composite z-score [20]
C[C@]1(C(=O)NCC(F)(F)F)c2ccccc2C(=O)N(Cc2cc(F)cc(C(F)(F)F)c2)[C@H]1c1ccc(CO)cc1,1.54,1.64,0.572,-0.633 (inactive),0.257,-0.12,0.0376,-0.66,-0.609,-0.461,1.05,-0.906,-0.977,1.6,0.302,-0.224,0.0024,0.452,0.729,0.0035
CC(=O)NCCCC[C@@H]1NC(=O)[C@@H]2C[C@H](C(=O)NCc3ccc(F)cc3)[C@H](c3ccc(O)cc3)N2C1=O,1.51,-0.239,-0.072,-0.661 (inactive),0.784,0.767,0.0059,0.177,0.592,0.0015,0.0999,-0.673,0.591,0.0633,-0.72,-0.103,0.785,-0.314,0.362,0.346
C=C(C(=O)CC[C@H](OC(=O)c1cccnc1)c1ccccc1OCCO)C(C)C,1.14,-0.109,-0.0641,3.21 (inactive),1.56,0.98,1.25,1.13,0.962,1.11,1.05,-2.71,0.753,-0.62,-1.24,0.121,-0.0035,-0.176,1.99,0.892
CCCNC(=O)[C@@]1(C)c2ccccc2C(=O)N(Cc2cc(C(F)(F)F)cc(C(F)(F)F)c2)[C@H]1c1ccc(CO)cc1,0.0609,0.21,0.608,-0.542 (inactive),-0.0617,-0.196,-0.708,-0.808,-0.408,-0.605,1.23,-1.16,-0.657,0.0189,0.168,0.0377,-0.297,-0.158,1.61,0.919
O=C1c2ccccc2[C@@]2(Cc3ccccc3N(Cc3ccccc3)C2=O)[C@H](c2ccc(CO)cc2)N1Cc1ccccc1C(F)(F)F,1.1,0.0463,0.847,0.0517 (inactive),-0.665,-0.866,-1.09,-0.71,-1.38,0.581,-0.648,-0.353,-1.3,-0.457,-0.176,-0.157,0.0684,0.549,0.0154,-0.32
O=P(NCC1(CC2(c3ccccc3)CO2)CC1)(c1ccccc1)c1ccccc1 (stereo not given),1.57,0.29,1.02,-1.45 (inactive),-0.686,-1.49,-1.28,-1.37,-0.915,0.758,-0.498,-1.17,-1.79,-0.0905,0.388,-0.0384,0.826,-0.45,-0.225,-0.879
COC(=O)c1c(CC[C@@H](CO)NC(=O)Nc2ncn[nH]2)oc(C(=O)Cc2ccccc2)c1C(=O)OC,0.0638,0.0272,-0.0621,0.801 (inactive),1.08,0.938,0.596,1.01,0.957,0.616,0.693,0.0922,0.506,0.0262,-0.828,-0.243,0.158,-0.0144,-0.0045,0.924
C[n+]1ccc2ccc(O)cc2c1,-0.0574,-0.147,-0.444,0.526 (inactive),1.07,0.534,1.19,1.45,1.31,1.53,0.642,-0.337,0.92,-0.825,-1.61,-0.124,-0.0804,-0.323,1.62,0.273
CN1C(=O)C2C=CC(C(O)c3ccc(Br)cc3)N(Nc3ccccc3)C2C1=O (stereo not given),-0.186,0.528,1.03,1.11 (inactive),-0.583,-1.21,-1.3,-1.09,-1.49,1.12,-0.0441,0.15,-1.43,-0.209,0.394,-0.124,-0.178,0.154,0.65,-0.292
C=CC[C@@]1(C(=O)NCc2ccccc2)N=C(c2ccc(OCCCO)cc2)O[C@@H]1c1ccccc1CN=[N+]=[N-],1.1,0.9,0.953,0.147 (inactive),1.15,0.0389,-0.282,0.849,0.0805,0.835,1.41,-2.31,-0.511,1.13,0.429,0.0676,0.448,0.622,1.1,1.28
O=C(NCC(O)CO)[C@@]1(Cc2ccccc2)COC(c2ccc(OCCCO)cc2)=N1 (stereo not given in full),-0.509,0.549,0.536,0.138 (inactive),-0.309,-0.546,-0.198,-1.21,-0.92,0.656,0.422,-0.992,-0.483,0.77,1.11,-0.0704,-0.283,-0.134,0.561,-0.363
COc1ccc([Si](C)(C)[C@H]2[C@H](CC(=O)N3CCC[C@H]3CO)O[C@@]3(C(=O)N(Cc4cccc(N5CCC5=O)c4)c4ccccc43)[C@@H]2C)cc1,1.11,-0.0732,-0.222,0.566 (inactive),1.4,1.27,0.993,1.45,0.672,0.728,1.41,-2.36,0.992,-0.105,-0.363,-0.0203,0.265,0.572,0.901,0.872
C=C[C@H](OC)[C@@H](OC(=O)Nc1ccc(SC)cc1)c1ccc(OCCO)cc1,1.08,0.242,0.796,-1.96 (inactive),0.141,0.0735,-0.196,-0.275,0.155,-0.176,1.03,2.8,0.105,0.0629,0.362,0.0433,-0.0035,0.375,1.35,1.62
Cc1ccc(C(C)CC(O)C2C=CC3C(=O)NC(=O)C3N2Nc2ccccn2)o1 (stereo not given),1.22,0.182,-0.0866,0.802 (inactive),0.228,0.309,0.401,0.506,0.906,1.25,0.0598,-0.146,0.479,-0.409,-0.743,-0.1,-0.0626,-0.0863,0.773,-0.0054
CN(C)CCCC[C@@H]1NC(=O)[C@@H]2C[C@H](C(=O)NCCCCCN)[C@H](c3ccc(O)cc3)N2C1=O,0.016,0.442,0.916,-0.159 (inactive),-0.008,0.31,-0.912,-1.25,-0.722,-0.273,0.0063,0.285,-0.93,1.99,1.42,-0.208,-0.026,0.262,0.777,1.19
